Measured values: PubChem BioAssay (EPA / NIEHS)
Calls of active or inactive are those of the source. How the source made its calls: active means hit-call score of the fitted dose curve at least 0.9, where 1 is the maximum; inactive means score below 0.9.

Experiment: APR_HepG2_CellLoss_24hr: Apredica 24-hour HepG2 Assay for Cell Loss (AID 2282908);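 on AC50: fit in both directions so a hit may be cell loss or gain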
Details: high-content imaging
Method: APR_HepG2_24hr is a cell-based, multiplexed-readout assay that uses HepG2, a human liver cell line, with measurements taken at 24 hours after chemical dosing in a 384-well plate.APR_HepG2_CellLoss_24hr is one of 10 assay component(s) measured or calculated from the APR_HepG2_24hr assay. It is designed to make measurements of cell number, a form of viability reporter, as detected with fluorescence intensity signals by HCS Fluorescent Imaging technology.Data from the assay component APR_HepG2_CellLoss_24hr was analyzed into 1 assay endpoint. This assay endpoint, APR_HepG2_CellLoss_24hr, was analyzed with bidirectional fitting relative to DMSO as the negative control and baseline of activity. Using a type of viability reporter, measures of all nuclear dna for gain or loss-of-signal activity can be used to understand the viability at the cellular-level. Furthermore, this assay endpoint can be referred to as a secondary readout, because this assay has produced multiple assay endpoints where this one serves a viability function. To generalize the intended target to other relatable targets, this assay endpoint is annotated to the cell cycle intended target family, where the subfamily is proliferation.
Cells were treated with dimethyl sulfoxide (DMSO) as a solvent control at a final concentration of 0.5% v/v or with compounds in DMSO with a resulting final DMSO concentration of 0.5% v/v. Compound treatment was done at concentrations of 0.39, 0.78, 1.56, 3.12, 6.24, 12.5, 25, 50, 100, and 200 uM in duplicate on each plate. Cells were treated with compounds for 1, 24, or 72 hr. Carbonyl […] m-chloro-phenylhydrazone (CCCP) and taxol were used as positive controls for mitochondrial function and cytoskeletal stability, respectively; DMSO served as the negative control for this experiment. Cells were fixed by the direct addition of 50 uL formaldehyde in Hank's Balanced Salt Solution (HBSS) to a final concentration of 3.7%. After incubation in the fixation medium for 30 min at room temperature (293-298 K), cells were rinsed twice with HBSS and treated with cell permeabilization buffer (16 uL of 0.5% Triton X-100) for 10 min at room temperature (293-298 K) before labeling. For mitochondrial membrane potential and mitochondrial measurements, pre-fixed cells were incubated with 50 uL of MitoTracker Red CMXRos (Invitrogen) at a concentration of 250 nM for 30 min before fixation. In the remaining cases, post-fixed cells were labeled by incubation with a multiplexed mixture of primary antibodies in HBSS for 60 min at room temperature (293-298 K) to detect immunoreactivity of c-Jun (1:500), phospho-histone H3 (1:100), phospho-histone H2A.x (1:200), p53 (1:400), alpha-tubulin (1:200) and Hoechst 33342 (2 ug/mL). Cells were labeled for multiplexed imaging on two separate plates: a) Hoechst 33342, MitoTracker Red, phospho-histone H3, and alpha-tubulin, and b) Hoechst 33342, phospho-histone H2A.x, and c-Jun. A final rinse with HBSS (50 uL) was performed before analysis. The primary and secondary antibodies for the proteins were phospho-histone H3 (rabbit anti-phospho-histone H3 and FITC-donkey anti-rabbit IgG), phospho-histone H2A.x (mouse anti-phospho-histone H2A.x and FITC-donkey anti-mouse IgG), c-Jun (rabbit anti-phospho-c-Jun and Cy3-donkey anti-rabbit IgG), p53 (sheep anti-p53 and Cy5-donkey anti-sheep IgG), alpha-tubulin (mouse anti-alpha-tubulin and Cy5-donkey anti-mouse IgG). These antibodies are available as the CellCiphr HepG2 assay kit (Millipore).Digital images of each well were captured using a Cellomics ArrayScan VTI (Thermo Scientific Cellomics) (0.8 NA objective, 0.63x optical coupler, and XF-93 filter set) at 20x magnification. The images were acquired using the autofocus feature of the ArrayScan instrument, which entails the following steps. First, the camera focuses on channel 1 (Hoechst 33342), where nuclei are identified. Second, a Z offset of 1 um is used for capturing mitochondria (MitoTracker Red). […]

Compound | outcome | AC50
CN(C)CCCN(C)CCCN(C)C | inactive | 
COc1ccc(OC(F)(F)F)cc1CN[C@H]1CCCN[C@H]1c1ccccc1 |  | 45.8 µM (active)
OCC(CO)n1cnc(-c2ccc(F)cc2)c1-c1ccnc(Oc2ccccc2)n1 | inactive | 
CC(C)NCC(O)c1ccc(O)c(O)c1 (stereo not given) | inactive | 
CC(=O)S[C@H](C(=O)N[C@H]1Cc2ccccc2[C@H]2CCC[C@@H](C(=O)O)N2C1=O)C(C)C | inactive | 
CCCCCCCCCCCCCCCCO | inactive | 
O=C(Oc1ccccc1)c1cccc(C(=O)Oc2ccccc2)c1 | inactive | 
Cc1cc(Cc2ccc(N)c(C)c2)ccc1N | inactive | 
O=C(O)CN(CC(=O)O)CC(=O)O | inactive | 
CCCCC(CC)COP(=O)(OCC(CC)CCCC)OCC(CC)CCCC (stereo not given) |  | 37.7 µM (active)
O=C(O)c1cccnc1 | inactive | 
CC(C)c1cccc(C(C)C)c1 | inactive | 
NC1CCCCC1 | inactive | 
CCCCCCC(CCCCCCCCCCC(=O)OCC(COC(C)=O)OC(C)=O)OC(C)=O (stereo not given) | inactive | 
Nc1nc(=S)c2[nH]cnc2[nH]1 |  | 21.4 µM (active)
CCCCOC(=O)CCCCC(=O)OCCCC | inactive | 
CCCCCCCC(=O)OC | inactive | 
N[C@@H](Cc1c[nH]c2ccccc12)C(=O)O | inactive | 
Cc1cn([C@H]2C=C[C@@H](CO)O2)c(=O)[nH]c1=O | inactive | 
CCCCc1nc2cccnc2n1Cc1ccc(-c2ccccc2-c2nnn[nH]2)cc1 |  | 32.6 µM (active)

Compound | outcome | AC50
CCCCC(CC)COC(=O)CCCCCCCC(=O)OCC(CC)CCCC (stereo not given) | inactive | 
CN(C)C(=O)NC1(c2ccccc2)CCN(CCC[C@]2(c3ccc(Cl)c(Cl)c3)CCCN(C(=O)c3ccccc3)C2)CC1 |  | 24.9 µM (active)
O=C1c2c(O)cccc2Cc2cccc(O)c21 | inactive | 
C/C=C/c1ccc(OC)cc1 | inactive | 
CC(=O)OC1CC(C)OC(C)O1 (stereo not given) | inactive | 
CC(=O)OCC(COC(C)=O)OC(C)=O | inactive | 
O=NO | inactive | 
CC(N)=O | inactive | 
CSc1ccc(Oc2ccc(S(N)(=O)=O)cc2CN(C)C)cc1C |  | 131 µM (active)
COc1ccc(C(=O)Nc2nc3ccccc3c(NCc3ccccc3)c2C#N)cc1 |  | 119 µM (active)
CCCCC(CC)CO (stereo not given) | inactive | 
CCCCCCCCCCCCCCOS(=O)(=O)O |  | 117 µM (active)
CC(COCC(C)OC(=O)c1ccccc1)OC(=O)c1ccccc1 (stereo not given) | inactive | 
Cc1ccc(-c2cc(C(F)(F)F)nn2-c2ccc(S(N)(=O)=O)cc2)cc1 |  | 66.7 µM (active)
Cc1cc(SC2=C(O)C[C@@](CCc3ccc(N)cc3)(C(C)C)OC2=O)c(C(C)(C)C)cc1CO | inactive | 
CCCCCCCCCC[N+](C)(C)[O-] |  | 109 µM (active)
CCCC[C@H]1CN(CC2CCOCC2)C(=O)OC12CCN(C1(C)CCN(C(=O)c3c(C)ncnc3C)CC1)CC2 | inactive | 
OCC(O)CO | inactive | 
C#CC(O)C(CC)CCCC (stereo not given) | inactive | 
O=C(O)CC(O)(CC(=O)O)C(=O)O | inactive | 
